Inconclusive results are not listed. Activity calls are given as the source filed them. Calls come from the whole dose curve; as a rule, active = well fitted inhibition curve with a large enough effect; inconclusive = small, poorly fitted or top-dose-only effect; inactive = flat fitted curve, though single readings scatter.
How the values were obtained:
Assay in all cases: qHTS profiling for inhibitors of Plasmodium falciparum proliferation (AID 504749); note: nearly all actives have a fitted effect of over 60% in size
Settings in all cases: P. falciparum in erythrocytes, SYBR Green DNA, 72 h; series mostly up to 28.7 µM
3D7 = test system: 3D7
How it was run: (§1)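 P. falciparum-infected erythrocytes (0.3% parasitemia, 2.5% hematocrit) incubated with compound 72 h at 37 C, 5% CO2. Parasite DNA detected by SYBR Green after lysis, overnight at room temperature; normalised to 0.29 uM artemisinin and DMSO.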

7G8 = test system: 7G8
How it was run: as §1

AA1029 = test system: AA1029
How it was run: as §1

C2A = test system: C2A
How it was run: as §1

CP185 = test system: CP185
How it was run: as §1

CP191 = test system: CP191
How it was run: as §1

CP237 = test system: CP237
How it was run: as §1

CP250 = test system: CP250
How it was run: as §1

CP256 = test system: CP256
How it was run: as §1

DFO2036 = test system: DFO2036
How it was run: as §1

Dd2 = test system: Dd2
How it was run: as §1

ECU = test system: ECU
How it was run: as §1

FAB9 = test system: FAB9
How it was run: as §1

P93_24 = test system: P93_24
How it was run: as §1

P94_40 = test system: P94_40
How it was run: as §1

PAD = test system: PAD
How it was run: as §1

PC15 = test system: PC15
How it was run: as §1

SC27B = test system: SC27B
How it was run: as §1

TAB109 = test system: TAB109
How it was run: as §1

TAB165 = test system: TAB165
How it was run: as §1

Measured: Potency

CC(C)CN(C[C@@H](OP(=O)(O)O)[C@H](Cc1ccccc1)NC(=O)O[C@@H]1CCOC1)S(=O)(=O)c1ccc(N)cc1
inactive: all assays above
